Data taken from PubChem BioAssay AID1159580 (chemical genetic matrix, 2015).
Where “and” joins values, the source holds several entries; their conditions need not be identical. Equal entries are not always repeated. The whole screen tested about 5,500 compounds, of which about 2,000 (36%) were called active. About 18% were inconclusive and are not listed. Cut-off read from the data, not from the text of the source: active = normalized growth mostly below about 0.91 (no sharp cut-off); inconclusive = no clear call, values can overlap the other calls; inactive = mostly above about 0.92. The list shows a part of the results.

Assay: chemical genetic growth profiling, strain panel (AID 1159580);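 note: tested at 20 µM; growth read once vehicle control cultures reached saturation at 30 °C; 1 = growth at the plate median or of vehicle wells; lower values mean less growth of the strain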
Details: S. cerevisiae deletion strains, growth OD

Measured: normalized growth

CN1CCC[C@H]1c1cccnc1
inactive: locus YAL013W, strain DEP1, hits give low values 0.998 | locus YAL021C, strain ccr4, hits give low values 1.02 | locus YAL026C, strain drs2, hits give low values 1.03 | locus YAL030W, strain snc1, hits give low values 1.02 | locus YBL061C, strain skt5, hits give low values 1.03 | locus YBR009C, strain hhf1, hits give low values 1.02 | locus YBR021W, strain FUR4, hits give low values 0.968 | locus YBR023C, strain chs3, hits give low values 1.05 | locus YBR171W, strain sec66, hits give low values 1.05 | locus YBR229C, strain ROT2, hits give low values 0.992 | locus YBR231C, strain swc5, hits give low values 1.02 | locus YBR279W, strain paf1, hits give low values 1.02 | locus YCL011C, strain gbp2, hits give low values 1.03 | locus YCL016C, strain dcc1, hits give low values 1.03 | locus YCL029C, strain bik1, hits give low values 0.995 | locus YCL061C, strain MRC1, hits give low values 1 | locus YCL069W, strain vba3, hits give low values 1.04 | locus YCR088W, strain abp1, hits give low values 1.02 | locus YDL005C, strain med2, hits give low values 1.03 | locus YDL035C, strain GPR1, hits give low values 1.01 | locus YDL040C, strain nat1, hits give low values 1.02 | locus YDL074C, strain BRE1, hits give low values 1.03 | locus YDL101C, strain DUN1, hits give low values 0.994 | locus YDL134C, strain PPH21, hits give low values 0.994 | locus YDL185W, strain tfp1, hits give low values 0.983 | locus YDL192W, strain arf1, hits give low values 0.997 | locus YDR001C, strain nth1, hits give low values 1.03 | locus YDR069C, strain doa4, hits give low values 1.02 | locus YDR101C, strain arx1, hits give low values 1 | locus YDR137W, strain rgp1, hits give low values 1.05 | locus YDR150W, strain NUM1, hits give low values 0.999 | locus YDR159W, strain sac3, hits give low values 1 | locus YDR162C, strain NBP2, hits give low values 1.03 | locus YDR195W, strain ref2 1.02 | locus YDR297W, strain sur2, hits give low values 1.02 | locus YDR318W, strain mcm21, hits give low values 0.983 | locus YDR334W, strain swr1, hits give low values 1.03 | locus YDR335W, strain msn5, hits give low values 1.03 | locus YDR388W, hits give low values 0.996 | locus YDR392W, strain spt3, hits give low values 0.964 | locus YDR502C, strain sam2, hits give low values 1 | locus YEL003W, strain gim4, hits give low values 1.02 | locus YEL037C, strain rad23, hits give low values 1.03 | locus YEL061C, strain CIN8 (second series), hits give low values 1.03 | locus YEL061C, strain CIN8, hits give low values 0.993 | locus YER015W, strain faa2, hits give low values 1.03 | locus YER016W, strain bim1, hits give low values 1.02 | locus YER110C, hits give low values 0.985 | locus YER111C, strain swi4, hits give low values 1.04 | locus YER155C, strain BEM2 (second series), hits give low values 0.991 | locus YER155C, strain BEM2, hits give low values 0.992 | locus YER167W, strain BCK2, hits give low values 0.98 | locus YFR010W, strain ubp6, hits give low values 1.03 | locus YGL078C, strain dbp3, hits give low values 0.994 | locus YGL086W, strain mad1, hits give low values 0.969 | locus YGL167C, strain pmr1, hits give low values 1.04 | locus YGL173C, strain kem1, hits give low values 1.03 | locus YGL227W, strain vid30, hits give low values 1.04 | locus YGL240W, strain doc1, hits give low values 1 | locus YGL248W, strain PDE1, hits give low values 0.985 | locus YGL253W, strain hxk2, hits give low values 1.04 | locus YGR078C, strain PAC10, hits give low values 1.04 | locus YGR135W, strain pre9, hits give low values 1 | locus YGR229C, strain SMI1, hits give low values 1.02 | locus YGR252W, strain gcn5, hits give low values 0.949 | locus YHR013C, strain ard1, hits give low values 1.06 | locus YHR027C, strain rpn1, hits give low values 1.03 | locus YHR030C, strain SLT2, hits give low values 0.991 and 0.959 | locus YHR079C, strain IRE1 (second series), hits give low values 0.996 | locus YHR079C, strain IRE1, hits give low values 1.03 | locus YHR094C, strain hxt1, hits give low values 0.989 | locus YHR129C, strain ARP1, hits give low values 0.99 | locus YHR142W, strain chs7, hits give low values 1.06 | locus YHR200W, strain rpn10, hits give low values 0.981 | locus YIL066C, strain RNR3, hits give low values 0.985 | locus YIL073C, strain SPO22, hits give low values 0.968 | locus YIL125W, strain kgd1, hits give low values 0.997 | locus YIR030C, strain dcg1, hits give low values 0.995 | locus YJL092W, strain hpr5, hits give low values 1.02 | locus YJL095W, strain BCK1 (second series), hits give low values 1.02 | locus YJL095W, strain BCK1, hits give low values 1.01 and 0.947 | locus YJL115W, strain asf1, hits give low values 1.02 | locus YJL129C, strain trk1, hits give low values 1.07 | locus YJL134W, strain LCB3, hits give low values 0.989 | locus YJL154C, strain vps35, hits give low values 1.02 | locus YJL164C, strain tpk1, hits give low values 1.02 | locus YJL166W, strain qcr8, hits give low values 1.03 | locus YJL168C, strain set2, hits give low values 0.994 | locus YJL187C, strain SWE1 (second series), hits give low values 0.997 | locus YJL187C, strain SWE1, hits give low values 1.02 | locus YJR043C, strain POL32, hits give low values 0.995 | locus YJR066W, strain TOR1, hits give low values 0.943
